# D3 antag – blocks the human D3 dopamine receptor; P35462; D3R cells, DiscoveRx beta-arrestin luminescence, antagonist mode; active compounds read low; max response, negative = inhibition, %; 2.5% of 360,000 active; in the data active = max response below about -50%; inconclusive = no clear call, values can overlap the other calls
#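 Cells plated overnight at 1500 cells/well, then exposed to library compounds with dopamine controls for 90 minutes at 37 degrees C. DiscoveRx reagent added for 30–60 minutes at room temperature; luminescence read, quantitative HTS format.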
# DT40 TDP1 CPT – DT40-hTDP1 cell growth loss with CPT; chicken DT40 Tdp1-/-;hTDP1 cells + 20 nM CPT, ATP luminescence, 48 h; Potency, µM (titrated, usually from 46.2 µM), usual class: inhibitors; 12% of 420,000 active; AID 686979; also: nearly all actives have a fitted effect of over 55% in size
#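 Chicken DT40 Tdp1-/- cells stably complemented with human TDP1 were seeded at 400 cells/well in medium containing 20 nM camptothecin, exposed to pin-transferred compounds, and grown at 37 °C for at least 48 hr. Viability was read as ATP luminescence.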
# IL1B secr inh – inflammasome signaling inhibition, IL-1 beta readout; THP-1 LPS/ATP IL-1B secretion, AlphaLISA, 16 h; active compounds read low; activity change, % at 57.5 µM; 4.7% of 360,000 active; in the data active = activity change below about -50%; inconclusive = mostly about -30% to -49%
#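 Secreted IL-1B measured by AlphaLISA bead assay after 16 h compound exposure of THP-1 cells; compounds (final up to 57.5 uM) added 1 h before LPS (250 ng/mL) and ATP (1.25 mM) stimulation; lower signal means less secretion.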
# ClpP mod – qHTS Assay for Activators of ClpP. purified B. subtilis ClpP, FRET peptide cleavage, 20 min. Potency, µM (titrated, usually from 57.5 µM). 1.9% of 340,000 active. AID 651965, 2013; active = well fitted falling curve with a large enough effect; inconclusive = small, poorly fitted or top-dose-only effect; inactive = no such curve, though single readings can be large or run the other way; also: the source files actives as falling curves though it sought activators and does not explain the sign; nearly all actives have a fitted effect of over 65% in size
# Target sequence (P80244 whole entry, looked up): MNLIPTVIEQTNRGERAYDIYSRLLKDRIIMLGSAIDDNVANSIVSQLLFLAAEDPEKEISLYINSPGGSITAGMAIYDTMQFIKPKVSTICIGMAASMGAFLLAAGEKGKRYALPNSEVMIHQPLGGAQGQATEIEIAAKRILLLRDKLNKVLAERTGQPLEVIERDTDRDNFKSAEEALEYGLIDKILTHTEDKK
#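 ClpP 10 microg/mL final, pH 8 Tris/KCl buffer with BSA, glycerol, Tween-20; compound pinned in; FRET-FV substrate; RT 20 min; Ex320/Em430; ΔFRET vs ADEP 5.8 microM, DMSO, no enzyme.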
# D3 ag – activates the human D3 dopamine receptor; D3R DiscoveRx beta-arrestin cells, luminescence, 90 min; AID 652048; max activation, %; 0.58% of 410,000 active; in the data active = max activation above about 30%
#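 Agonist-mode cell screen: cells plated at 1500/well and incubated overnight at 37 °C, then exposed to library compounds for 90 min at 37 °C. Detection reagent was added for 30–60 min at room temperature, and luminescence was read.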
# DT40 TDP1 no CPT – qHTS for Inhibitors of human tyrosyl-DNA phosphodiesterase 1 (TDP1): qHTS in cells in absence of CPT; Potency, µM (titrated, usually from 46.2 µM), most hits filed as inhibitors; 15% of 420,000 active; AID 686978, 2013; DT40 Tdp1-/- hTDP1 cells, no CPT, ATP luminescence, 48 h; also: nearly all actives have a fitted effect of over 55% in size
#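 Compound effects on proliferation are scored in DT40 Tdp1-/-;hTDP1 cells in the absence of CPT. ATP levels (CellTiter-Glo luminescence) are recorded after a ≥48 hr, 37 °C incubation.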
# Hits are given with their value; – = inactive; ? = inconclusive; · = no result given; [ ] = dose if it differs, or a comment. An excerpt weighted towards active compounds, which were near 21% of everything screened. Unless noted, calls follow the shape of the dose curve; as a rule, active = well fitted inhibition curve with a large enough effect; inconclusive = small, poorly fitted or top-dose-only effect; inactive = flat fitted curve, though single readings scatter.
SMILES,D3 antag,DT40 TDP1 CPT,IL1B secr inh,ClpP mod,D3 ag,DT40 TDP1 no CPT
CCN1CCN(Cc2ccc(NC(=O)c3ccc(C)c(NC(=O)c4nccnc4N)c3)cc2C(F)(F)F)CC1,–,?,-93,–,–,21µM
CCCCN(CC)CCCNC(=O)c1cn(C)c2ccc(S(=O)(=O)N(C)C3CCCCC3)cc2c1=O,–,?,–,–,–,?
COc1ccc(S(=O)(=O)N(CC(=O)N2CCN(c3ccccc3)CC2)c2ccccc2)cc1,–,–,–,–,–,?
CC(=O)Nc1nc(NC(=O)/C=C/c2ccccc2)n(-c2ccccc2)n1,-72,12µM,–,–,–,8.2µM
O=C1[C@H](Cc2ccccc2)NCCCC[C@@H](c2ccc(Cl)cc2)N1Cc1ccccc1,–,18µM,-53,–,–,13µM
COC(=O)c1cn([C@H]2C[C@@H](C(=O)N3CCCCCC3)N(Cc3ccsc3)C2)nn1,·,–[9.04 µM],·,·,·,–
COc1ccc(-c2c([C@H]3[C@@H]4C=CCC[C@@]4(C)C(=O)N3Cc3ccccc3)ccc3ccccc23)cc1OC,–,?,–,–,–,?
N#Cc1nc(-c2ccccc2F)oc1N1CCCCC1,–,–,–,–,–,–
Cc1ccc(NC(=O)c2ccc(NC(=O)N3CCSc4ncccc43)cc2)c(Cl)c1,·,?,·,28µM,–,?
COc1ccc(CNC(=O)c2cnc3sc4cc(OC)ccc4n3c2=O)cc1,·,–,·,–,–,–
Cc1ccc(C(=O)N2CCC3CC2c2cc(-c4ccc5c(c4)OCO5)ccc23)cc1 (stereo not drawn),–,16µM,–,?,–,13µM
Cc1ccccc1C1(CC(=O)N2CCCCC2c2cccnc2)CC(=O)N(C2CCCC2)C1=O (stereo not drawn),·,–[9.04 µM],·,·,·,?
C(=C\c1ccccc1)/CN1CCN(C(c2cc3ccccc3o2)c2nnnn2-c2ccc3c(c2)OCCO3)CC1 (stereo not drawn),-89,13µM,–,–,–,15µM
COc1ccccc1N1CCN(C(=O)c2cc3c(=O)n(C)c4ccccc4c3s2)CC1,·,?,·,–,–,26µM
COc1ccc(N2CCN(C(c3ccccc3F)c3sc4nc(-c5ccco5)nn4c3O)CC2)cc1 (stereo not drawn),·,–,·,–,–,–
NC(=O)COC(=O)c1cc(Cl)cc(Cl)c1N,–,–,–,·,–,–
O=[N+]([O-])c1ccc(Nc2ccccc2O)c([N+](=O)[O-])c1,–,?,–,–,–,?
CCCc1[nH]nc2c1C(c1ccoc1)C(C#N)=C(N)O2 (stereo not drawn),–,?,-80.1,–,–,?
C#CCNC(=O)C[C@@H]1C[C@@]2(C(=O)OC)CCCCC=C2N(Cc2cccc3ccccc23)C1=O,–,?,–,–,–,?
N=c1c(C(=O)NC2CCCC2)cc2c(=O)n3ccccc3nc2n1CC1CCCO1 (stereo not drawn),–,–,–,·,–,–
COc1ccccc1CN(C(=O)CNC(=O)c1ccco1)C(C(=O)NCC1CCCO1)c1ccccc1 (stereo not drawn),–,–,–,·,–,?
O=C(Cc1ccc(F)cc1)N1CCC(CC2CC(c3ccc(Cl)cc3)=NO2)(C(=O)NCC2CCCCC2)CC1 (stereo not drawn),–,?,-55,–,–,?
CC(C)C(=O)N1CCC2(CC1)Oc1ccc(F)cc1C(=O)C21CC(c2ccc(Cl)cc2)=NO1 (stereo not drawn),–,?,-67,–,–,?
COC(=O)Cc1ccc(NC(=S)N2CCC(Cc3ccccc3)CC2)cc1,–,–,–,–,–,?
CCCCN(C)c1c(C)nc2ccc(C(=O)N(C)Cc3ccco3)cn12,–,?,–,–,–,18.4µM
Cc1c(Cl)cccc1NC(=O)C1CCN(c2ncnc3c2nc2n3CCCCC2)CC1,·,?,·,–,–,–
COc1ccc(-c2cc(C(F)(F)F)nc(S(C)(=O)=O)n2)cc1,-75,2.6µM,-102,–,–,3.3µM
COc1ccccc1NC(=O)Cn1cc(C(=O)c2ccncc2)c(=O)c2cc(C)ccc21,·,–,·,–,–,–
